Test results as given in PubChem BioAssay AID623868 (Vanderbilt High Throughput Screening Facility, 2012).
Screen size: about 2,100 compounds; about 760 (36%) were called active.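 Rule for the calls: active = thallium-flux fluorescence traces judged by eye to show enhanced or reduced glutamate response, manual score 1 or -1, so both directions (some results past the limit were not filed as active); inactive = the rest, including fluorescent or raised-baseline compounds.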 These entries were drawn from the full list.

experiment: thallium influx changes without GIRK channels – cell-based, HEK-293 rmGlu8, no GIRK, thallium flux, counter-screen for GIRK activator project, confirmation (AID 623868); conditions: thallium flux fluorescence, at 10 µM, actives lie on both sides, codes: 1 enhancer, -1 blocker, 0 none, thallium stimulus containing EC20 glutamate;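 note: extra codes mark interference with 3 for fluorescent and 4 for baseline rise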

Row | SMILES | manual score
1 | COc1ccc(-c2nnc(NC(=O)c3ccc(S(=O)(=O)N4CCCc5ccccc54)cc3)o2)cc1 | 1 (active)
2 | Cn1cccc1CNC1CCCC1 | 0 (inactive)
3 | Cc1sc2nc(C(C)C)nc(SCC(=O)N3c4ccccc4CC3C)c2c1C (stereo not drawn) | 1 (active)
4 | O=C(Nc1nnc(-c2ccc3c(c2)CCCC3)o1)C1COc2ccccc2O1 (stereo not drawn) | 1 (active)
5 | O=C(CSc1nnc2ccccn12)Nc1nsc(-c2ccccc2)n1 | 0 (inactive)
6 | CCOc1ccc(-n2c(Cc3cc(=O)[nH]c(=O)[nH]3)nnc2SC(C)C(=O)OC)cc1 (stereo not drawn) | 0 (inactive)
7 | CCN(C#N)c1nc(NC(C)C)nc(NC(C)C)n1 | 0 (inactive)
8 | COc1ccc(C(=O)NNC(=S)NC(=O)c2ccco2)cc1 | 1 (active)
9 | CC(c1ccccc1)n1c(SCC(=O)N2CC(=O)Nc3ccccc32)nc2ccccc2c1=O (stereo not drawn) | 0 (inactive)
10 | Cc1ccc(Cl)cc1NC(=S)NCc1cccn1C | 0 (inactive)
11 | CCCCCCn1c(=O)[nH]c2nc3cc(N)ccc3nc2c1=O | 3 (inactive)
12 | COc1ccc2nc3oc(C(=O)Nc4ccc(OC)c(OC)c4)cc3cc2c1 | 0 (inactive)
13 | CCNc1ccc2noc3c2c1C(=O)c1ccccc1-3 | 0 (inactive)
14 | COC(=O)c1ccc(C)c(NC(=O)CN2C(=O)c3ccccc3S2(=O)=O)c1 | 0 (inactive)
15 | CC(C)CC(=O)Nc1ccccc1-c1nnn(CC(=O)N2CCc3ccccc3C2)n1 | 0 (inactive)
16 | Nc1sccc1C(=O)c1ccccc1 | 0 (inactive)
17 | Cc1ccc(C)n1-c1ccc(-c2nnco2)cc1 | 0 (inactive)
18 | CCOc1[nH]n(-c2ccc(Cl)cc2)c(=O)c1C=Nc1ccc(Cl)cc1 | 0 (inactive)
19 | COc1ccc2nc(/N=C/c3c(C)[nH]n(-c4ccc(C)cc4)c3=O)sc2c1 | 1 (active)
20 | CC(=O)c1ccc(N2CCCC2)c(F)c1 | 0 (inactive)
21 | Cc1cccc(NC(=S)NNC(=O)c2sccc2C)c1 | 1 (active)
22 | Cc1cc([N+](=O)[O-])ccc1-c1ccc(C2Nc3ccccc3C(=O)N2O)o1 (stereo not drawn) | 1 (active)
23 | c1ccc2c(Nc3nnc(-c4ccncc4)s3)cccc2c1 | 0 (inactive)
24 | COc1cccc(C(=O)NC(=S)Nc2ccc3c4c(cccc24)CC3)c1 | 1 (active)
25 | O=C(COc1ccccc1Cl)NC(=S)N1CCc2ccccc21 | 1 (active)

Row | SMILES | manual score
26 | COc1ccccc1OCC(=O)Nc1sc2c(c1C(=O)NCC1CCCO1)CCC2 (stereo not drawn) | 0 (inactive)
27 | CC(C)Cn1c2c(c(O)c(C(=O)Nc3ncccc3O)c1=O)CCCC2 | -1 (active)
28 | Oc1oc(-c2cccc3ccccc23)nc1/C=N/c1nccs1 | 1 (active)
29 | CC(C)CNC(=S)Nc1ccc(Oc2ccccc2)cc1 | 0 (inactive)
30 | FC(F)(F)c1ccc2nnc(-c3c(Cl)cccc3Cl)n2c1 | 0 (inactive)
31 | Brc1ccccc1-c1nnc2sc(-c3ccc4c(c3)OCCO4)nn12 | -1 (active)
32 | O=C(Nc1ccc2oc(-c3ccncc3)nc2c1)c1c(F)c(F)c(F)c(F)c1F | 0 (inactive)
33 | CCn1c(O)c(N=NC(=O)CNc2cccc(C)c2)c2ccccc21 | 1 (active)
34 | CC1CCCCC1NC(=S)Nc1ccc(SC(F)F)cc1 (stereo not drawn) | 0 (inactive)
35 | O=C(CSc1nc2ccc(Cl)cc2[nH]1)Nc1ccc2c(c1)CCC2 | 0 (inactive)
36 | CN(C)CCCN1C(=O)c2oc3ccccc3c(=O)c2C1c1cccs1 (stereo not drawn) | 1 (active)
37 | CCn1c(SCC(N)=O)nc2c(c1=O)C1(CCCC1)Cc1ccccc1-2 | 0 (inactive)
38 | COc1cccc2c1OC[C@@H](CO)[C@H]2N(C)C(=O)Nc1ccccc1 | 0 (inactive)
39 | Cc1ccc(C2CC2C(=O)NNC(=S)Nc2ccc(Cl)cc2)cc1 (stereo not drawn) | 0.5 (inactive)
40 | C=CCNC(=S)Nc1sc2c(c1C(=O)OCC)CC(C(C)C)OC2 (stereo not drawn) | 1 (active)
41 | CCN(CC)S(=O)(=O)c1csc(C(=O)NCc2ccccc2)c1 | 0 (inactive)
42 | CC(Oc1ccc2ccccc2c1)C(=O)NNC(=S)NC(=O)c1ccco1 (stereo not drawn) | 1 (active)
43 | Cc1cc(C(=O)OCC(=O)Nc2ccc(F)cc2)c(C)o1 | 0 (inactive)
44 | Cc1cs/c(=N\N=C\c2cccc([N+](=O)[O-])c2)n1Cc1ccco1 | 0 (inactive)
45 | Cc1ccc(S(=O)(=O)c2c(C)cc(C)nc2Cl)c(C)c1 | 0 (inactive)
46 | O=C(NC(=S)N1CCc2ccccc21)c1ccccc1Br | 1 (active)
47 | O=[n+]1c2c(n([O-])c3cc(F)c(N4CCCC4)cc31)CCC2 | 3 (inactive)
48 | O=C(NNc1ncc(C(F)(F)F)cc1Cl)c1c(Cl)cccc1Cl | 0.5 (inactive)
49 | FC(F)(F)c1cccc(N2CCN(C(=S)NC3CCCCC3)CC2)c1 | 0 (inactive)
50 | CCCCn1c(SCc2nc(N)nc(Nc3ccccc3C)n2)nc2ccccc2c1=O | 0 (inactive)

Row | SMILES | manual score
51 | Cc1cc(C)n(-c2nnc(C)n2/N=C/c2ccccc2OCc2ccccc2Cl)n1 | -1 (active)
52 | O=c1c2c(nc3c(-c4ccccc4)c[nH]n13)CCCC2 | 1 (active)
53 | CCc1ccc2nc(NC(=O)c3cc(C)on3)sc2c1 | 1 (active)
54 | CC1CCCC(NC(=O)Nc2cccs2)C1C (stereo not drawn) | 0 (inactive)
55 | CC(C)C(C)(C#N)NC(=O)CSc1ncnc2sc(-c3ccccc3)cc12 (stereo not drawn) | 0 (inactive)
56 | COc1ccc(C/C(C)=N/NC(=S)Nc2ccccc2)cc1 | 1 (active)
57 | FC(F)Oc1ccccc1NC(=S)Nc1cccc(Cl)c1Cl | 0.5 (inactive)
58 | CC(C)n1c(CCC(=O)O)ccc1-c1ccccc1 | 0 (inactive)
59 | CCC1CCCN1Cn1cnc2c([nH]c3ccc(OC)cc32)c1=O (stereo not drawn) | 0 (inactive)
60 | O=c1c2cc(Cl)ccc2[nH]c(=S)n1Cc1ccco1 | 1 (active)
61 | Cc1cccc(N2CCN(C(=O)c3ccc(Cl)c(S(=O)(=O)N4CCc5ccccc5C4)c3)CC2)c1C | 0 (inactive)
62 | C=CCN(CC=C)C(=S)NC(=O)c1ccc(-c2ccccc2)cc1 | 1 (active)
63 | COC(=O)C1=NN(C(=O)c2ccc(C)cc2)C(O)(c2ccc(Cl)cc2)C1 (stereo not drawn) | 1 (active)
64 | Cc1ccc(C)c(OCC(O)CN2C(C)CCCC2C)c1 (stereo not drawn) | 0 (inactive)
65 | Cn1c(=O)c2c(nc(-n3ccnc3)n2Cc2ccccc2)n(C)c1=O | 0 (inactive)
66 | Cc1ccc(S(=O)(=O)N2CCN(C)CC2)cc1-c1nnc2c3ccccc3c(C)nn12 | 0 (inactive)
67 | CCc1ccc(Nc2nc3ccccc3c(=O)s2)cc1 | 1 (active)
68 | COC(=O)c1ccc2c(=O)n(C3CCCCC3)c(SCC#N)nc2c1 | 0 (inactive)
69 | O=C(NNC(=O)c1cccnc1SCc1cccc([N+](=O)[O-])c1)c1ccccn1 | 1 (active)
70 | O=C1c2ccccc2NC(c2ccc(-c3ccc(Br)cc3)o2)N1O (stereo not drawn) | 1 (active)
71 | COc1ccc2c(c1)C(C)=CC(C)(C)N2C(=O)CNCc1ccc2c(c1)OCO2 | 0 (inactive)
72 | COCCNCCOc1ccccc1-c1ccccc1 | 0 (inactive)
73 | CCc1nc(SCc2ccc(F)cc2)[nH]c(=O)c1C#N | 3 (inactive)
